Among all 310,000 compounds or so, about 14,000 (4.5%) showed an effect of 50% or more. The effect is printed as a negative number. Many of the other results were omitted from the sample, so strong results are more common in it than they were.
Each compound was assayed against human ether-à-go-go-related gene (hERG) potassium channel (human, UniProt Q12809) (assay: primary screen, population patch clamp on CHO cells stably expressing hERG; higher = less effect of the substance).
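Note: peak tail current of the secondary pulse compared with the same well before compound.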

Sequence of human ether-à-go-go-related gene (hERG) potassium channel (Q12809 whole entry, looked up): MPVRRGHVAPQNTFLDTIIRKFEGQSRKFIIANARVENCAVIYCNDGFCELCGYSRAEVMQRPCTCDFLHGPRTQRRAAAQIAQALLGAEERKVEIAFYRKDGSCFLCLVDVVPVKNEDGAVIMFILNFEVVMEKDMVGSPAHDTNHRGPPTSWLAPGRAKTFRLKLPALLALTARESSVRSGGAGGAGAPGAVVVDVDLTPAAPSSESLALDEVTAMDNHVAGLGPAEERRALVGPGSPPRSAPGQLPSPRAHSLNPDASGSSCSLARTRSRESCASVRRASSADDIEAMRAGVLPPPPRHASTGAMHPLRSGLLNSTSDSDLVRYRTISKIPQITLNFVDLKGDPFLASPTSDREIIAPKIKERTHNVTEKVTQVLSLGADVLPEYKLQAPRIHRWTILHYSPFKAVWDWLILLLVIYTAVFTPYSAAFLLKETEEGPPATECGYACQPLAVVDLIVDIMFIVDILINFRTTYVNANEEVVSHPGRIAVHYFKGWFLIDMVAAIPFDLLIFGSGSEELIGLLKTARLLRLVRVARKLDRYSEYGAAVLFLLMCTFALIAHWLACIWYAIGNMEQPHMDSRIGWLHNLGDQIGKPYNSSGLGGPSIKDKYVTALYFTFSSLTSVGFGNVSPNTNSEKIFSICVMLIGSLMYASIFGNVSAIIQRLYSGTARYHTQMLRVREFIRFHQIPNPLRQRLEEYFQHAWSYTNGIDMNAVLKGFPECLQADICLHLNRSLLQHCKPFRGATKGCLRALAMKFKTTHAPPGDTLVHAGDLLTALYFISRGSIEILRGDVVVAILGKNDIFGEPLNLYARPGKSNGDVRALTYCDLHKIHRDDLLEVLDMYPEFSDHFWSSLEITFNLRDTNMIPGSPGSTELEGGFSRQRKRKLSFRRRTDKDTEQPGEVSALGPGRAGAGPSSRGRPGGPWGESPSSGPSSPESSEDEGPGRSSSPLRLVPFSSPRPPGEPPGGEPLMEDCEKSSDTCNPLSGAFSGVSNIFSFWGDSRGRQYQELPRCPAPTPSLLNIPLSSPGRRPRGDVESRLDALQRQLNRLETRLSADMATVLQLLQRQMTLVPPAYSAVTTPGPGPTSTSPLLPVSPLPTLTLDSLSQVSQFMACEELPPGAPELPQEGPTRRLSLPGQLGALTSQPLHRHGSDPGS

Structure (SMILES)	hERG current change (%, negative = inhibition) at 10uM [%]
CC1(CC(=O)N/N=C/c2cc3c(cc2Br)OCO3)OCCO1	15.5
COc1ccc(C(c2nnnn2Cc2cccs2)N2CCN(c3ccccc3F)CC2)cc1 (stereo not drawn)	4.04
COc1ccc(N2CCN(C(=O)COC(=O)CCOc3ccc(C)cc3)CC2)cc1	9.09
CC(C)C[NH+]=c1cc(-c2ccccc2)oc2ccc(Cl)cc12.F[B-](F)(F)F	-87.4
COc1cc(NC(=O)CCN2CCN(Cc3ccccc3)CC2)cc(OC)c1	-20.1
CCOc1ccccc1NC(=O)C1CCCCN1S(=O)(=O)c1ccc(F)cc1 (stereo not drawn)	-2.26
CC(=O)c1cccc(-n2nnnc2SCC(=O)Nc2cccc(NC(=O)c3ccco3)c2)c1	-60.7
COc1ccc(-n2cc(CNCCCn3ccnc3)c(-c3ccccc3Cl)n2)cc1	-44.9
O=C(NCc1ccc(F)cc1)C(=O)NCC1CCCN1S(=O)(=O)c1ccccc1 (stereo not drawn)	-38.2
CCOc1ccc2nc(N(CCN(C)C)C(=O)c3ccc4ccccc4c3)sc2c1.Cl	4.67
CCNC(=O)NC(=O)COC(=O)CCCSc1nc2ccccc2s1	-8.6
COc1ccc(OCC(O)CNCc2ccco2)cc1 (stereo not drawn)	1.32
O=C(Cc1sc(-c2ccccc2Cl)nc1-c1ccccc1)Nc1ccccc1	11.3
COC(=O)C1=C(c2ccccc2)C[C@@H]2CC[C@H]1N2C(=O)N1CCCCC1	-4.4
CC(=O)O[C@@]12CO[C@@H]1C[C@H](OC1OCC(O)C(O)C1O)[C@@]1(C)C(=O)[C@H](O)C3=C(C)[C@@H](OC(=O)[C@H](O)[C@@H](NC(=O)c4ccccc4)c4ccccc4)C[C@@](O)([C@@H](OC(=O)c4ccccc4)C12)C3(C)C (stereo partly drawn)	-7.05
O=C(NC(NC(=S)Nc1ccccc1)C(Cl)(Cl)Cl)c1cccc(Cl)c1 (stereo not drawn)	7.91
COc1ccc(C(=O)c2nccc3cc(OC)c(OC)cc23)cc1OC	6.21
COc1cc(CN(C)Cc2cc(=O)oc3cc(C)c(Cl)cc23)ccc1OC(F)F	12
O=C(CN1CCCC1)NC(c1ccccc1)c1ccccc1.O=C(O)C(=O)O	-34.7
COc1ccc(NC(=O)CSc2nc(=O)n(CCN3CCOCC3)c3c2CCC3)cc1	0.105
O=C(CCNC(=O)c1ccc(Cl)cc1)Nc1cccc(S(=O)(=O)N2CCCCCC2)c1	-57.3
O=C(CN(Cc1ccc2c(c1)OCO2)C(=O)CNS(=O)(=O)c1ccccc1)NCc1ccco1	-22
CCOC(=O)C1=C(c2ccccc2)OC(N)=C(C#N)C1c1cccs1 (stereo not drawn)	3.11
Cn1cccc1/C=C1\SC(=S)N(NC(=O)c2ccccc2Cl)C1=O	1.91
NNc1nc2cc3c(cc2s1)OCCO3	14.1
Cc1ccc2nc(N(CCN(C)C)C(=O)c3ccc4c(c3)OCCO4)sc2c1.Cl	-44.6
Cc1cc(C)c(OCC(=O)Nc2cccc(O)c2)cc1C	10.9

Structure (SMILES)	hERG current change (%, negative = inhibition) at 10uM [%]
CC(=O)Nc1cccc(N(C(=O)C2COc3ccccc3O2)C(C(=O)NC2CCCCC2)c2cn(C)nc2C)c1 (stereo not drawn)	24.1
Clc1ccc(-c2cn(-c3ccccc3)c3[n+]2CCS3)cc1.[Br-]	-59.4
COc1cc(OC)cc(-c2cc3nc4c(c(N5CCN(c6ncccn6)CC5)n3n2)CCCC4)c1	4.89
O=c1c2c3c(sc2n(CCN2CCCC2)c(=O)n1Cc1ccco1)CCCCC3	-68.6
O=C(CSc1nc2cc(Cl)ccc2c(=O)n1Cc1ccco1)Nc1ccc(S(=O)(=O)N2CCOCC2)cc1	-13.6
Cc1cc(C)nc(Nc2nc(-c3ccccc3)cs2)n1	16.4
CCCN(CCC)C(=O)C1CCN(c2ccc(S(=O)(=O)N3CCOCC3)cc2[N+](=O)[O-])CC1	-22.4
CC(=O)N1CCC2(CC1)CC(=O)c1cc(OCC(=O)N3CCOCC3)ccc1O2	-10.6
S=C(NC1CC1)SCc1ccco1	-11.5
COc1cc(C(=O)NCC(=O)N/N=C/c2c(C)[nH]c3ccccc23)cc(OC)c1OC	15.7
COc1cc(OC)cc(C(=O)NCC2CCCN(Cc3cccc(C(C)=O)c3)C2)c1 (stereo not drawn)	-25.3
COc1ccc(C[C@H]2CN3C(=NC[C@@H]3C(C)C)N2C[C@H](C)NC(=O)c2ccc(C)c(Br)c2)cc1	-74.5
O=C(CCn1nnc(-c2cccs2)n1)NC1CCCCC1	2.79
Cc1cc(C)cc(OCC(=O)NC2CCCc3ccccc32)c1 (stereo not drawn)	-1.2
COC(=O)c1ccccc1S(=O)(=O)N1CCC(C(=O)OCc2ccc([N+](=O)[O-])cc2)CC1	-57.1
CS(=O)(=O)N1Cc2ccccc2CC1C(=O)OCC(=O)Nc1ccc2ccccc2c1 (stereo not drawn)	7.36
O=C(Nc1ccc(Br)cc1)C1CCCN(C2=NS(=O)(=O)c3ccccc32)C1 (stereo not drawn)	-29.1
COc1cccc(N(CC(=O)NC2CCCCC2)C(=O)CCCC(=O)Nc2ccccn2)c1	13.2
O=C(C1CCCN(S(=O)(=O)c2cccc3nsnc23)C1)N1CCN(c2ccccn2)CC1 (stereo not drawn)	-50.2
Nn1c(SCC(=O)NC2CCCCC2)nnc1-c1ccccc1F	-3.17
O=C(C1CCN(S(=O)(=O)c2cccnc2)CC1)N1CCN(c2cccc(Cl)c2)CC1	-31.5
CCOC(=O)C1CCCN(CCC(=O)Nc2ccc(Br)cc2)C1.Cl (stereo not drawn)	-66.7
CC(Nc1nc(-c2ccccc2)nc2ccccc12)c1ccccc1 (stereo not drawn)	3.47
COc1cc(NC(=O)CN2CCN(c3ccccc3F)CC2)c(C)cc1[N+](=O)[O-]	28.2
CC(=O)Nc1ccc(-c2cc(C(=O)O)c3ccccc3n2)cc1	17.2
NC(=O)CCn1c(C(=O)c2cccc([N+](=O)[O-])c2)c2ccccc2[n+]1[O-]	4.25
Cc1cccc(OCC(=O)Nc2ccc3c(c2)nc(CCN2CCN(c4ccccn4)CC2)n3C)c1	-79.5

Reference: paper PMC4336329 (PLoS ONE, 2015)
